# From PubChem BioAssay AID588689 (Southern Research Specialized Biocontainment Screening …, 2011)
# Out of some 340,000 compounds screened, about 1,000 (0.29%) were called active. No stated cut-off is given here; in the data, inconclusive means inhibition above about 29% without an active follow-up result; inactive means below that. Only a sample is shown. Entries with a potency or affinity are not part of this list.
# Molecular target: Genome polyprotein (Dengue virus type 2 (strain 16681-PDK53)) (UniProt P29991)
# Assay: flavivirus cap methylation enzyme inhibition – biochemical, confirmation dose response, primary screen (AID 588689)
# Conditions: Dengue-2 NS5 methyltransferase capping enzyme assay, at 25 µM, stronger effect = higher value
# [1] = measured here: pilot screen replicate inhibition
SMILES,inhibition,inhibition [1]
COc1ccc(N2CCN(C3CCCN(C(=O)CN4CCCC4=O)C3)CC2)cc1 (stereo not given),-4.52% (inactive),
COCCCN1Cc2cccc(C(=O)O)c2C1=O,-4.84% (inactive),
O=C(CCCc1nc(-c2ccc(Cl)cc2)no1)NCC1CCCO1 (stereo not given),1.63% (inactive),
CC1(C)CC(=O)C(C2=NC3(CCCCC3)Cc3ccccc32)=C(O)C1,2.33% (inactive),
C=C(C1=CCN(S(=O)C(C)(C)C)[C@@H]1CCO)c1ccccc1 (stereo not given in full),0.33% (inactive),-2.42%
COc1ccc(/C=C(\C#N)C(=O)Nc2cc(S(=O)(=O)N3CCOCC3)ccc2N2CCCC2)cc1,-4.53% (inactive),
COc1ccc(-c2nc(-c3ccccn3)no2)cc1,-2.71% (inactive),
COC(=O)c1ccccc1N(C)S(C)(=O)=O,-6.11% (inactive),
COc1ccccc1N1CCN(CCNC(=O)Nc2cccc(C)c2C)CC1,-5.61% (inactive),
Cc1ccccc1NC(=O)c1cccc(N2C(=O)C3CCCCC3C2=O)c1 (stereo not given),-9.97% (inactive),
CN(C1CCCCC1)S(=O)(=O)c1ccc(S(=O)(=O)N2CCN(C(=O)c3ccccc3F)CC2)cc1,-5.65% (inactive),
Cc1onc(-c2ccccc2)c1C(=O)Nc1ccc(Cl)cn1,-2.24% (inactive),
Cc1cc(NC(=O)CSCc2nc(-c3cccc(F)c3)oc2C)no1,4.17% (inactive),
COc1ccc(N(CC(=O)NCCSC2CCCCC2)S(=O)(=O)c2ccc(C)cc2)cc1,-4.51% (inactive),
CC1CCCN(C2=C(Cl)C(=O)N(c3cccc(Cl)c3)C2=O)C1 (stereo not given),5.18% (inactive),
Cc1ccc(N2C(=O)C(Cl)=C(N3CCOCC3)C2=O)c(C)c1,5.79% (inactive),
Cc1cccc(N2C(=O)CC(N3CCOCC3)C2=O)c1 (stereo not given),0% (inactive),
O=C1C(Cl)=C(N2CCCCCC2)C(=O)N1c1ccccc1,-0.82% (inactive),
CN1CCN(C2=C(Cl)C(=O)N(c3cccc(Cl)c3)C2=O)CC1,12.9% (inactive),
O=C1C(Cl)=C(N2CCCCCC2)C(=O)N1c1ccc(Cl)cc1,2.94% (inactive),
COc1cc(C(=O)C(O)c2ccc(O)c(OC)c2)ccc1O (stereo not given),0% (inactive),
CN(Cc1cnn(-c2ccc(F)cc2)c1)Cc1nc(Cc2ccccc2)no1,-8.38% (inactive),
COC(=O)c1ccccc1C(=O)N1CCC(CCC(=O)NC2CC2)CC1,-9.72% (inactive),

SMILES,inhibition,inhibition [1]
CC(C)NC(=O)CSc1nccc(-c2cccs2)n1,6.26% (inactive),
CC(=O)C1=NN(c2ccccc2)C2(S1)S/C(=C\c1ccccc1)C(=O)N2c1ccccc1 (stereo not given),3.22% (inactive),
Cc1ccc(SCCc2cc[n+](CC(=O)c3ccccc3)cc2)cc1,-23.5% (inactive),
CCOc1ccc(-n2c(SCc3cc(=O)oc4cc(C)ccc34)nnc2-c2cccnc2)cc1,-5.85% (inactive),
COCC(COS(N)(=O)=O)Cc1ccccc1 (stereo not given),-5.61% (inactive),
C/C(=N\NS(=O)(=O)c1ccccc1)c1ccc2c(c1)OCCO2,-5.78% (inactive),
CC(=O)NCCc1nc2cc(NC(=O)c3ccc(F)cc3)ccc2n1C,0.65% (inactive),
COc1ccc(C2=CC(=O)CC(C)(C)C2)cc1OC,-7.08% (inactive),
CCn1c(CNC(=O)c2ccccc2F)nnc1SCC(=O)Nc1nncs1,-2.93% (inactive),
O=C1C(Cl)=C(N2CCCC2)C(=O)N1c1ccc(F)cc1,10.2% (inactive),
O=C1C(Cl)=C(N2CCCCCC2)C(=O)N1c1ccc(Br)cc1,4.71% (inactive),
Cc1ccc(N2C(=O)C(Cl)=C(N3CCCCCC3)C2=O)c(C)c1,-10.4% (inactive),
COC(=O)c1cccc(N2C(=O)C3CC=CCC3C2=O)c1 (stereo not given),-7.22% (inactive),
COC(=O)c1cccc(N2C(=O)c3cccnc3C2=O)c1,1.12% (inactive),
Cc1ccc(N2C(=O)C(Cl)=C(NCCO)C2=O)c(C)c1,-3.68% (inactive),
N=C1c2ccccc2CN1NC(=O)CC12CC3CC(CC(C3)C1)C2,-6.39% (inactive),
COc1ccc(NCc2nnc(SCC#N)n2-c2ccccc2OC)cc1,4.71% (inactive),
O=C(COC(=O)COc1ccccc1)NC12CC3CC(CC(C3)C1)C2,3.65% (inactive),
CC1=CC(C)(C)N(C(=O)CN2C(=O)CCC2=O)c2ccccc21,4.64% (inactive),
C/C(=N\OCC(=O)Nc1cc(C)cc(C)c1)c1ccc2c(c1)OCCO2,-2.91% (inactive),
O=C1COC(c2ccccc2O)=NN1CCCl,4.57% (inactive),
O=C(CN1C(=O)NC2(CCCC2)C1=O)OCCOc1ccc(Br)cc1,-1.44% (inactive),
CCOC(=O)[C@H](C)N1[C@H](C)[C@H](c2ccccc2)Oc2ccc(Cl)cc2S1(=O)=O,-5.21% (inactive),

SMILES,inhibition,inhibition [1]
Cc1ccc2cc(C=O)c(Cl)nc2c1,-3.88% (inactive),
Cc1ccc2cc(C=O)c(N(C)C)nc2c1,1.3% (inactive),
COc1ccc(C(=O)NC2CCCCCCC2)cc1OC,-1.55% (inactive),
CN=c1scc(-c2ccccc2F)n1/N=C/c1ccc(O)c(O)c1O,26.9% (inactive),
CN=c1scc(-c2cccs2)n1/N=C/c1ccccc1O,-0.73% (inactive),
CC(C)N=c1scc(-c2cccs2)n1/N=C/c1ccc(O)c(O)c1O,16.7% (inactive),
CCN=c1scc(C)n1/N=C/c1cc(Br)c(O)c(Br)c1,9.36% (inactive),
CN=c1scc(-c2ccco2)n1/N=C/c1ccc(O)c(O)c1,-2.15% (inactive),
CCN=c1scc(-c2ccco2)n1/N=C/c1ccc(O)cc1,4.53% (inactive),
CN=c1scc(C)n1/N=C/c1ccc(O)cc1O,2.07% (inactive),
CCN=c1scc(C)n1/N=C/c1ccsc1,2.4% (inactive),
COc1ccc(S(=O)(=O)NCCCN2CCCC2=O)cc1OC,-6.1% (inactive),
CC(C)(C)[C@@H]1C=C(C(=O)O)[C@H](c2ccc(Cl)cc2)N1S(=O)(=O)c1ccccc1,-3.97% (inactive),-4.61%
Cn1c(SCC(=O)Nc2ccccc2)nc2c([nH]c3ccccc32)c1=O,-11.1% (inactive),
Nc1ccn([C@@H]2O[C@H](CNC(=O)[C@@H](Cc3cccnc3)NC=O)[C@@H](O)[C@H]2O)c(=O)n1,-7.38% (inactive),
Cc1cc2nc(C)c3c(n2n1)CCC3,-6.57% (inactive),
Nn1c(COc2ccccc2F)nnc1SCC(=O)NC1CCCC1,-8.38% (inactive),
O=C1c2ccccc2NC(c2ccc(-c3ccc(F)cc3)o2)N1O (stereo not given),13.4% (inactive),
Cc1c(C(=O)O)cccc1-c1ccc(/C=C2/NC(=O)N(c3ccccc3)C2=O)o1,-1.55% (inactive),
O=C(O)c1ccccc1-c1ccc(/C=C2\SC(=O)N(c3ccccc3)C2=O)o1,25.1% (inactive),
CN1C(=O)/C(=C/c2ccc(-c3ccccc3[N+](=O)[O-])o2)SC1=Nc1ccc(Cl)c(C(=O)O)c1,24.5% (inactive),
CC1=NN(c2ccc(C)cc2)C(=O)/C1=C/c1ccc(-c2cc([N+](=O)[O-])ccc2O)o1,21.8% (inactive),
CCOC(=O)c1cc(-c2ccc(/C=N\n3cnnc3)o2)ccc1Cl,-3.91% (inactive),

SMILES,inhibition,inhibition [1]
CCCOC(=O)c1cc(-c2ccc(/C=C3/C(=O)N(C)C(=O)C(C#N)=C3C)o2)ccc1Cl,-12.3% (inactive),-8.18%
CC1=NN(c2ccc(Cl)c(C(=O)O)c2)C(=O)C1,10.9% (inactive),
Cc1ccc(CN2C(=O)N/C(=C/c3ccc(-c4ccc(C(=O)O)cc4)o3)C2=O)cc1,14.9% (inactive),
O=C(Nc1ccccc1N1CCCCC1)c1cc(S(=O)(=O)N2CCOCC2)ccc1Cl,-0.73% (inactive),
C#CC[N+](C)(C)CC#Cc1ccccc1,-1.48% (inactive),
O=C1CC(c2ccccc2)CC(O)=C1C=NCc1ccc(Cl)c(Cl)c1 (stereo not given),3.34% (inactive),
CC1(C)CC(=O)C(C(N)=NC(=O)c2ccccc2)=C(O)C1,0% (inactive),
CC(=O)c1c(C)[nH]c(C(=O)OCC(=O)N2CCc3ccccc32)c1C,-4.77% (inactive),
CCCCc1cc(=O)oc2cc(OCC(=O)N3CCc4ccccc43)ccc12,-4.8% (inactive),
CCc1ccc(N2C(=O)CC(Cn3nc(C)cc3C)C2=O)cc1 (stereo not given),-5.48% (inactive),
CN(C)S(=O)(=O)c1cccc(NC(=O)/C=C/c2ccc(S(=O)(=O)N3CCOCC3)cc2)c1,-0.74% (inactive),
COC(=O)c1ccccc1-c1ccc(/C=C2\C(=O)N(c3ccccc3)N=C2c2ccccc2)o1,1.6% (inactive),
CC1=NN(c2ccc(C(=O)O)cc2)C(=O)/C1=C/c1ccc(-c2ccccc2F)o1,51.9% (inactive),
CC1=NN(c2cccc(C(=O)O)c2)C(=O)/C1=C\C=C\c1ccco1,19.1% (inactive),
CCOC(=O)c1ccc(N2N=C(C)/C(=C/C=C/c3ccco3)C2=O)cc1,10.2% (inactive),
O=C(c1ccccc1[N+](=O)[O-])N1CCCC(C(=O)N2CCCCCC2)C1 (stereo not given),0% (inactive),
CCc1ccc(NC(=O)c2nc(S(=O)(=O)Cc3ccccc3)ncc2Cl)cc1,-51.9% (inactive),
CCCSc1nnc(NC(=O)c2nc(SC)ncc2Cl)s1,0% (inactive),
O=C(Nc1ccc(F)cc1)c1nc(S(=O)(=O)Cc2ccccc2)ncc1Cl,-51.9% (inactive),
C=CCSc1nnc(NC(=O)c2nc(SCC)ncc2Cl)s1,-6.43% (inactive),
COc1ccc([N+](=O)[O-])cc1NC(=O)CCN1CCOCC1,-1.96% (inactive),
COc1ccc(N(CC(=O)N/N=C/c2ccc(-c3ccc([N+](=O)[O-])cc3)o2)S(=O)(=O)c2ccc(C)cc2)cc1Cl,-4.14% (inactive),
O=C(c1ccc(N2C(=O)c3ccccc3C2=O)cc1)N1CCN(S(=O)(=O)c2ccccc2F)CC1,-0.55% (inactive),
